Source: PubChem (several laboratories)
NCF1 inh: inhibitors of human p47phox binding. P14598. p47phox/p22phox peptide binding, fluorescence polarization, 2 h. inhibition, % at 24.7 µM. actives 0.53% (n = 220,000). AID 1274;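 active means inhibition above about 30%, limit read from the data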
14-3-3 Bad inh: disrupts binding of bovine 14-3-3 zeta to phospho-Bad peptide. inhibition, % at 21.7 µM. TR-FRET 14-3-3zeta/Dy647-pBad peptide displacement, 1 h. AID 781. actives 0.71% (n = 220,000);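 active means inhibition above about 70%, limit read from the data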
Calpain2 inh: calpain II (pig) inhibition; purified calpain II, fluorogenic peptide substrate, 30 min; inhibition, % at 16 µM; actives 0.37% (n = 220,000); AID 1236;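 active means inhibition above about 50%, limit read from the data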
Bim-Mcl-1: human Bim-Mcl-1 interaction inhibition | actives 0.1% (n = 190,000) | Bead-based flow cytometry, Bim peptide-Mcl-1 binding | inhibition, % at 10 µM | Q07820; in the data active means inhibition above about 40%
Target sequence (Q07820 whole entry, looked up): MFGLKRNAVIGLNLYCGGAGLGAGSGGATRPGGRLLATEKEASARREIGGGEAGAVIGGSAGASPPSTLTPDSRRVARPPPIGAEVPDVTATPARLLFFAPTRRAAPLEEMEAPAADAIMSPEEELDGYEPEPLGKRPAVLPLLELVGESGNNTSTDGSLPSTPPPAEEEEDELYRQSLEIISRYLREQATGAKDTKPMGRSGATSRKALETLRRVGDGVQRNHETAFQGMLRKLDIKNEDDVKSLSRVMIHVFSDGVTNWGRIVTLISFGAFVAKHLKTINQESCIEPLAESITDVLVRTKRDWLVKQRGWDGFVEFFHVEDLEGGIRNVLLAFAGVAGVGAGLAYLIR
Mcl1-Bid inh: disrupts binding of human Mcl-1 to Bid peptide. Q07820. TR-FRET Mcl-1/Bid-Dy647 peptide binding, 1536-well. inhibition, % at 21.7 µM. actives 0.97% (n = 220,000). AID 1021;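 active means compounds that cut the binding signal by more than half at the single screening dose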;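 further: His-tagged Mcl-1 with europium anti-His antibody binding Bid BH3 peptide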
Mcl1 Noxa PPI: disrupts binding of human Mcl-1 to Noxa peptide. Q07820. TR-FRET Mcl-1/Noxa peptide binding, 2 h. inhibition, % at 21.7 µM. actives 1.5% (n = 220,000). AID 1022;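 active means compounds that cut the protein-peptide binding signal by more than 50% relative to plate controls in a single-dose test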;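 further: His-tagged Mcl-1 with rhodamine Noxa BH3 peptide and terbium anti-His antibody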
Large screens that a line does not name were inactive; [ ] = remark or other dose. This is a sample that favours compounds with a hit; in the whole collection about 3.4% have one here.

Cc1cc(Cl)ccc1OCCCC(N)=O	Mcl1 Noxa PPI 70.7
CC(C)[C@H](NC(=O)c1ccccc1)C(=O)OCC(=O)N1CCCc2ccccc21	none
C=CCN1c2ccccc2[C@]23C[C@@H](C(=O)OC)N(C(=O)NCCC)C2=NC(C(=O)OC)=C(C(=O)OC)[C@H]13	none (no result: Bim-Mcl-1)
CCOc1ccc(NC(=O)Cn2sc3nc(C)cc(C)c3c2=O)cc1	NCF1 inh 40, Mcl1 Noxa PPI 51 (no result: Bim-Mcl-1)
COc1ccccc1N1CC(C)(C)C(=O)N(C(=O)c2ccc(C)cc2)C1=S	none (no result: Bim-Mcl-1)
N#Cc1nccnc1S(=O)(=O)c1cccs1	none (no result: Bim-Mcl-1)
COc1ccccc1CNC(=O)C1CC(c2ccccc2C(F)(F)F)=NO1 (stereo unspecified)	none (no result: Bim-Mcl-1)
CN(C)c1ccc(NC(=O)Nc2csc3ccccc23)cc1	Mcl1 Noxa PPI 57.3 (no result: Bim-Mcl-1)
C=CCn1c(SCC(=O)Nc2ccc(NC(=O)c3ccco3)c(OC)c2)nnc1-c1ccncc1	NCF1 inh 94
CCCCCCCCOC(=O)C1=C(C)Nc2nnnn2C1c1cccs1 (stereo unspecified)	Calpain2 inh 50.2
O=C(Nc1cc(C(F)(F)F)ccc1N1CCOCC1)c1ccccc1F	14-3-3 Bad inh 73
CC(C)(O)C#Cc1ccc(CN2CCN(C3CCCCC3)C(CCO)C2)cc1 (stereo unspecified)	Mcl1 Noxa PPI 81.2
O=S1(=O)NC(=NCCOCCO)c2ccccc21	none
Nc1nc(Nc2ccccc2)nc(NCc2ccco2)c1[N+](=O)[O-]	none
COc1ccccc1NC(=S)N1CCN(C(=O)C2CCCO2)CC1 (stereo unspecified)	none
O=C1NN=C(c2ccc(Br)cc2)CC1c1ccc(Cl)cc1 (stereo unspecified)	none
Cc1ccc2c(c1)c1cccc3c1n2CCN3CCC(N)=O	Mcl1 Noxa PPI 67
Cc1cccc2cc(/C=N/NC(=O)CN3CCOCC3)c(Cl)nc12	Mcl1-Bid inh 87
CCOc1cccc2cc(C(C)=O)oc12	none
CCOc1ccc(Nc2nc(CC(=O)OC)cc(=O)[nH]2)cc1	14-3-3 Bad inh 89
Cc1ccc2c(COC(=O)CC3Sc4ccccc4NC3=O)cc(=O)oc2c1C (stereo unspecified)	none
Cc1nc2ccc(C(=O)OCc3ccccc3Br)cc2nc1C	none
CC1=NN(c2ccccc2)C(=O)/C1=C\C=C\c1ccccc1	none (no result: Bim-Mcl-1)
O=[N+]([O-])C1=CC=C2C(=NC3(CCCCC3)N2O)C1=NC1CCCCC1	NCF1 inh 48
COc1ccc(N2CCN(c3oc(COc4ccc(Cl)cc4Cl)nc3C#N)CC2)cc1	Calpain2 inh 51
Cc1cccc(Nc2ncccc2C(=O)NCc2cccs2)c1C	Calpain2 inh 54
CCNC(=S)N/N=C/c1ccc(OCC(=O)Nc2ccc(C)cc2)cc1	none
NC(=O)CC[C@@H]1NC(=O)[C@H](CO)NC(=O)c2cc([N+](=O)[O-])cc(I)c2NCCC[C@@H](C(N)=O)NC(=O)[C@H](Cc2ccc(O)cc2)NC1=O	Mcl1 Noxa PPI 62
Cc1ccc(-c2c[n+](CC(=O)N3c4ccccc4Sc4ccccc43)c3n2CCC3)cc1	none
Cc1ccc(S(=O)(=O)N2CCCC2C(=O)NCc2ccc3c(c2)OCO3)cc1 (stereo unspecified)	none
CC(C)CNC(=O)c1cccc(NC(=O)c2ccc(Cl)c([N+](=O)[O-])c2)c1	Bim-Mcl-1 45.0
